Experimental data taken from PubChem BioAssay (NCI).
“And” between values parts separate entries of the source, which are not always exact repeats. Identical values can stand only once. Compounds without any hit were thinned out: in the full panel of roughly 83,000, 20% have a hit.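 The endpoint reported here, percent growth, reads 100 for growth as untreated, 0 for no net growth and -100 for all cells dead.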 The source made the active and inactive calls. How the source made its calls: active means growth percent below 10; inactive means the rest.

Experiments:
Test in all cases: NCI-60 one-dose screen, 48 h (100 = growth as untreated, 0 = no growth, -100 = all killed)
Settings in all cases: 10 µM unless noted
NCI-H23 lung = test system: NCI-H23 lung
NCI-H226 lung = test system: NCI-H226 lung
NCI-H322M lung = test system: NCI-H322M lung
HOP-62 NSCLC = test system: HOP-62 NSCLC
NCI-H460 lung = test system: NCI-H460 lung
HOP-92 NSCLC = test system: HOP-92 NSCLC
NCI-H522 lung = test system: NCI-H522 lung
A549/ATCC NSCLC = test system: A549/ATCC NSCLC
786-0 renal = test system: 786-0 renal
COLO 205 colon = test system: COLO 205 colon

SMILES | growth (NCI-H23 lung) | growth (NCI-H226 lung) | growth (NCI-H322M lung) | growth (HOP-62 NSCLC) | growth (NCI-H460 lung) | growth (HOP-92 NSCLC) | growth (NCI-H522 lung) | growth (A549/ATCC NSCLC) | growth (786-0 renal) | growth (COLO 205 colon)
O=C(/C=C\c1ccnc2ccccc12)c1ccc([N+](=O)[O-])cc1 | 91.4% (inactive) and 63% (inactive) | 85.3% (inactive) and 68.5% (inactive) | 112% (inactive) and 115% (inactive) | 104% (inactive) and 77.9% (inactive) | 99.7% (inactive) and 79.8% (inactive) | 78% (inactive) and 58% (inactive) | 36.7% (inactive) and 67.7% (inactive) | 91.5% (inactive) and 78.3% (inactive) | 88.8% (inactive) and 81.4% (inactive) | 118% (inactive) and 105% (inactive)
O=C(Nc1cccc(-n2ccc3c(NC(=O)c4ccccc4)nccc32)c1)c1ccc(Cl)c(C(F)(F)F)c1 | -9.83% (active) and 72.4% (inactive) | 34.5% (inactive) and 75.3% (inactive) | 22.6% (inactive) and 79.3% (inactive) | -50.5% (active) and 67.7% (inactive) | -51.4% (active) and 12.8% (inactive) | -13.5% (active) | 82.8% (inactive) | 36.8% (inactive) | -74.9% (active) and 48% (inactive) | -49.7% (active) and 55.7% (inactive)
COc1cc(-c2nccc3cc4c(cc23)OCO4)cc(OC)c1OC | 56.9% (inactive) and 46.7% (inactive) | 62.9% (inactive) and 49.7% (inactive) | 66.1% (inactive) and 71.6% (inactive) | 38.1% (inactive) and 39.4% (inactive) | 18.1% (inactive) and 14.8% (inactive) | 58.3% (inactive) | -0.618% (active) | 46.6% (inactive) and 38.9% (inactive) | 38.6% (inactive) and 66.7% (inactive) | 11.2% (inactive) and -13.8% (active)
CCN(CC)CCCC(CNc1ccnc2cc(Cl)ccc12)c1ccc(Cl)cc1 (stereo not given) | 48.9% (inactive) and 54.3% (inactive) | 4.19% (active) and 25.2% (inactive) | -33.5% (active) and 46.5% (inactive) | 4.57% (active) and 88.8% (inactive) | 24.3% (inactive) and -63.6% (active) | -51.5% (active) and -68.6% (active) | -49.4% (active) and -59.6% (active) | 4.3% (active) and 61.4% (inactive) | -83.4% (active) and -97.3% (active) | -61.9% (active) and -85.6% (active)
CC1=CCC2CC1C2(C)C (stereo not given) | 80.7% (inactive) and 93.5% (inactive) | 101% (inactive) and 97.7% (inactive) | 92.4% (inactive) and 94.8% (inactive) | 82.8% (inactive) and 68.9% (inactive) | 106% (inactive) and 102% (inactive) | 75.5% (inactive) and 121% (inactive) | 92.9% (inactive) and 39.9% (inactive) | 94.3% (inactive) and 83.6% (inactive) | 101% (inactive) and 98.6% (inactive) | 89.2% (inactive) and 103% (inactive)
COc1c(/C(C)=N/N=c2sc(C(C)=O)nn2-c2ccc(Cl)cc2)c(Oc2ccccc2)c(OC)c2occc12 | 89.6% (inactive) and 98% (inactive) | 98.9% (inactive) and 97.4% (inactive) | 89.8% (inactive) and 100% (inactive) | 88.6% (inactive) and 98.3% (inactive) | 99.2% (inactive) and 103% (inactive) | 90.9% (inactive) and 93.5% (inactive) | 91.5% (inactive) and 79.8% (inactive) | 108% (inactive) and 102% (inactive) | 102% (inactive) | 114% (inactive) and 111% (inactive)
CC(=O)Nc1cc(S(=O)(=O)O)cc2cc(S(=O)(=O)O)c(N=Nc3ccccc3)c(O)c12 | 96.3% (inactive) and 101% (inactive) | 99.7% (inactive) and 105% (inactive) | 112% (inactive) and 91.9% (inactive) | 140% (inactive) and 98.6% (inactive) | 104% (inactive) and 103% (inactive) | 82% (inactive) and 102% (inactive) | 112% (inactive) and 82.3% (inactive) | 108% (inactive) and 97% (inactive) | 106% (inactive) and 103% (inactive) | 99.7% (inactive) and 109% (inactive)
O=C(CN1CCOCC1)N1CCOCC1 | 110% (inactive) and 104% (inactive) | 105% (inactive) and 113% (inactive) | 92% (inactive) and 110% (inactive) | 106% (inactive) and 112% (inactive) | 111% (inactive) and 114% (inactive) | 75.3% (inactive) | 75.3% (inactive) and 101% (inactive) | 103% (inactive) | 102% (inactive) and 108% (inactive) | 115% (inactive) and 105% (inactive)
O=[N+]([O-])c1ccc(N/N=C\c2cc(Br)ccc2O)nc1 | 20.7% (inactive) and 14.2% (inactive) | 91.4% (inactive) and 55.4% (inactive) | 24.2% (inactive) and 8.6% (active) | 12.2% (inactive) and 34.9% (inactive) | 2.22% (active) and 0.392% (active) | 37.9% (inactive) | 6.57% (active) and 7.63% (active) | 21.4% (inactive) | 25.6% (inactive) and 35% (inactive) | 22.9% (inactive) and 43.4% (inactive)
CCN(CC)CCC(CNc1ccnc2cc(Cl)ccc12)c1ccc(OC)cc1 (stereo not given) | 72.4% (inactive) and 66.1% (inactive) | 97.2% (inactive) and 95.5% (inactive) | 60.4% (inactive) and 64.8% (inactive) | 83.4% (inactive) and 77.7% (inactive) | 70.1% (inactive) and 62.9% (inactive) | 47.3% (inactive) and 59.4% (inactive) | 25.8% (inactive) and 20.3% (inactive) | 78.9% (inactive) and 88.3% (inactive) | 62.1% (inactive) and 73.7% (inactive) | 33.3% (inactive) and -41.5% (active)
Cc1ccc2nc3c(nc2c1)-c1cccc2cccc-3c12 | 89.5% (inactive) | 86.3% (inactive) | 74.6% (inactive) | 101% (inactive) | 72.4% (inactive) | 89.8% (inactive) | 66.4% (inactive) | 74.4% (inactive) | 105% (inactive) | 70.2% (inactive)
CCNC(=O)Nc1ccc(-c2nc3c(c(N4CCOC[C@@H]4C)n2)CCN(C2COC2)C3)cc1 | 50.8% (inactive) and 20.1% (inactive) | 19.7% (inactive) and -3.42% (active) | 39.3% (inactive) and 12.1% (inactive) | 43.3% (inactive) and 0.37% (active) | 25.7% (inactive) and 14.3% (inactive) | -6.36% (active) and -16.3% (active) | 24.1% (inactive) and 6.99% (active) | 44.3% (inactive) and 2.19% (active) | 36.6% (inactive) and 5.36% (active) | 28.4% (inactive) and 3.31% (active)
COc1cc(/C=N/Nc2nc3c([nH]2)c(=O)n(C)c(=O)n3C)ccc1O | 93.6% (inactive) and 111% (inactive) | 103% (inactive) and 113% (inactive) | 101% (inactive) and 105% (inactive) | 105% (inactive) and 102% (inactive) | 109% (inactive) and 111% (inactive) | 102% (inactive) | 87.8% (inactive) and 95.7% (inactive) | 105% (inactive) and 97.8% (inactive) | 95.7% (inactive) and 112% (inactive) | 119% (inactive) and 126% (inactive)
Oc1ccccc1C=NCC1CCC(CN=Cc2ccccc2O)CC1 (stereo not given) | 78.9% (inactive) | 101% (inactive) | 80.3% (inactive) | 94.5% (inactive) | 41.7% (inactive) | 104% (inactive) | 57.7% (inactive) | 92.2% (inactive) | 108% (inactive) | 97.3% (inactive)
